Screening data as filed in PubChem BioAssay.
ALR inh: inhibitors of human ALR sulfhydryl oxidase, primary screen, biochemical, H2O2 detection, HRP-luminol luminescence, single point; FAD-linked sulfhydryl oxidase ALR (Homo sapiens), P55789; purified ALR, DTT oxidation; inhibition, % (test concentration not listed); 290,000 compounds, 3.8% hits;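 active = mean replicate inhibition above about 79%, with every replicate also reaching it, limit read from the data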
CASP6 VEID inh: human caspase-6 inhibitors, primary screen, biochemical, VEID-R110 fluorescence, single point, set 2; 350,000 compounds, 0.53% hits; purified caspase-6, Z-VEID-R110 cleavage fluorescence; inhibition, % at 12.5 µM;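 active = mean inhibition across replicates at least about 35%, with every replicate also reaching that limit, limit read from the data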
PglD DTNB: C. jejuni PglD acetyltransferase inhibitors, primary screen, biochemical, DTNB colorimetric, single point; inhibition, % at 12.5 µM; UDP-N-acetylbacillosamine N-acetyltransferase PglD (Campylobacter jejuni); purified PglD enzyme, DTNB colorimetric CoA detection; 360,000 compounds, 0.098% hits; in the data active = inhibition above about 16%, passing the limit was not always enough
Env fusion inh: inhibitors of HIV-1 Env-driven cell-cell fusion, primary screen, HeLa-JRFL effector, CEM21 target cells, luciferase | inhibition, % at 12.3 µM | AID 651610, 2012 | 360,000 compounds, 1.1% hits;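 active = mean replicate inhibition score of at least 50 and every replicate individually at or above 50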
NSD2 inh: NSD2 histone methyltransferase inhibitors, primary screen, biochemical, AlphaScreen, single concentration, set 2; Histone-lysine N-methyltransferase NSD2 (Homo sapiens), O96028; NSD2 peptide methylation, 120 min; inhibition, % at 12.5 µM; 310,000 compounds, 0.54% hits; AID 743445, 2014; in the data active = inhibition above about 50%
F508del corr: F508del CFTR correction, initial screen, CFBE line, single point; CFBE cells, YFP halide quenching; stimulated with forskolin plus potentiator P3; % fluorescence drop versus neutral controls; 350,000 compounds, 0.36% hits; activity (quench increase), % at 7.58 µM; AID 720511, 2013;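 active = mean added fluorescence quench of at least 8% versus neutral control, with both replicates also reaching 8%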;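 also: cells transiently co-express mutant CFTR-F508del with the halide-sensitive YFP; corrector assay measuring rescue of mutant channel to the surface after 24 h compound exposure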
Large screens that a line does not name were inactive. A selection: hits, their analogues and other compounds. The true share with any hit is near 4.1%.

Nc1ccc2nc(-c3cccc(-c4nc5ccc(N)cc5[nH]4)c3)[nH]c2c1	ALR inh 98.7 (no result: PglD DTNB)
Cc1ccc2occ(C(c3nnnn3Cc3ccccc3)N3CCOCC3)c(=O)c2c1 (stereo unspecified)	NSD2 inh 66.7 (no result: CASP6 VEID inh, PglD DTNB, Env fusion inh, F508del corr)
CC(NCCC(Cc1ccccc1)c1ccco1)c1ccccc1 (stereo unspecified)	none
O=C(C[C@H]1CC[C@@H]2[C@H](COC[C@@H](O)CN2Cc2cccc(F)c2)O1)NCCc1ccncc1	none (no result: ALR inh, Env fusion inh, NSD2 inh)
CC(NC(=O)C1C2C=CC(C2)C1C(=O)O)c1ccccc1 (stereo unspecified)	none (no result: CASP6 VEID inh, F508del corr)
Cc1nccc(-c2sc(-c3cccs3)nc2C)n1	ALR inh 85 (no result: PglD DTNB, F508del corr)
CN(C)S(=O)(=O)NCCNC(=O)c1cc(OCC(F)(F)F)ccc1OCC(F)(F)F	none (no result: PglD DTNB, NSD2 inh)
C[C@H]1CN([C@@H](C)CO)C(=O)c2cccc(NS(=O)(=O)c3ccc(F)cc3)c2O[C@@H]1CN(C)S(=O)(=O)c1ccc(F)cc1	none (no result: ALR inh, NSD2 inh)
COc1ccc(S(=O)(=O)N2CC[C@H]3[C@@H](CO)N(C)c4ccc(C5=CCCCC5)cc4[C@H]32)cc1	none (no result: ALR inh, CASP6 VEID inh, Env fusion inh, NSD2 inh)
CN1C(=O)/C(=C/c2ccc(C(=O)Nc3ccc(O)cc3C(=O)O)cc2)SC1=S	ALR inh 97.4
CN1c2ccccc2C(O)=C(C(=S)Nc2ccc(F)c(Cl)c2)S1(=O)=O	ALR inh 96 (no result: CASP6 VEID inh, NSD2 inh, F508del corr)
COC(=O)[C@@]1(C)[C@H]2C(=O)N(Cc3ccccc3)C(=O)[C@H]2[C@H]2CN=C(SCc3ccc(Cl)cc3)N21	Env fusion inh 79 (no result: ALR inh, NSD2 inh)
COc1ccc2c(c1)[C@]1(C(=O)N2C)C2=C(CCCC2=O)Oc2cc(C)oc(=O)c21	Env fusion inh 65 (no result: ALR inh, PglD DTNB)
Brc1ccc2c(c1)-c1ccccc1C1=NCCN12	none (no result: ALR inh)
Cc1ccccc1Nc1n[nH]c(=S)s1	none (no result: ALR inh)
Cc1ccc(S(=O)(=O)Nc2c(C(=O)O)[nH]c3ccccc23)cc1C	ALR inh 98
O=C(C[C@@H]1C=C[C@@H](NC(=O)Nc2ccccc2F)[C@@H](CO)O1)NCc1ccccc1	none (no result: ALR inh, PglD DTNB, Env fusion inh, NSD2 inh)
O=C(O)c1ccccc1NS(=O)(=O)c1ccc(NNC(=S)Nc2ccc(OC(F)F)cc2)c([N+](=O)[O-])c1	NSD2 inh 109.5 (no result: ALR inh, PglD DTNB)
CN1C(=O)c2cc(NC(=O)c3cccs3)ccc2OC[C@@H]2O[C@@H](CC(=O)N3CCOCC3)CC[C@@H]21	none (no result: ALR inh, NSD2 inh)
CCOc1ccc(NC(C)c2cc(Cl)ccc2O)cc1 (stereo unspecified)	ALR inh 98.9 (no result: CASP6 VEID inh, Env fusion inh, NSD2 inh, F508del corr)
COc1ccc(S(=O)(=O)Nc2ccc3c(c2)CC(=O)N([C@H](C)CO)C[C@H](C)[C@@H](CN(C)S(=O)(=O)c2ccc(F)cc2)O3)cc1	none (no result: ALR inh, CASP6 VEID inh, NSD2 inh)
O=C(O)C1Nc2c(O)cc(Cl)c([N+](=O)[O-])c2C2C=CCC12 (stereo unspecified)	CASP6 VEID inh 98 (no result: PglD DTNB, NSD2 inh)
CC(=O)NNC(=O)CSc1nnc(-c2ccccc2)c(-c2ccccc2)n1	ALR inh 83
COc1cccc(/C=N/NC(=O)C(=O)N2CCCCCC2)c1O	none
CN1CCSc2ccc(C(=O)NCc3cccc(F)c3)cc21	ALR inh 92 (no result: NSD2 inh)
C=CCn1c(SCc2csc(-c3ccc(C)cc3)n2)nnc1-c1ccccc1OC	ALR inh 99 (no result: CASP6 VEID inh, F508del corr)
C[C@H]1CCCCO[C@@H](CN(C)Cc2ccc(C(F)(F)F)cc2)[C@@H](C)CN([C@@H](C)CO)C(=O)c2cc(NC(=O)C3CCCCC3)ccc2O1	none (no result: ALR inh, CASP6 VEID inh, NSD2 inh)
O=C(C[C@@H]1C[C@H]2c3cc(NS(=O)(=O)c4ccc(F)cc4)ccc3O[C@H]2[C@H](CO)O1)NCC1CC1	none (no result: ALR inh, CASP6 VEID inh, NSD2 inh)
Cc1cccc(N=C2NC(=O)/C(=C/c3cccn3C)S2)c1C	none
C[C@H](CO)N1C[C@H](C)[C@@H](CN(C)Cc2ccccc2)Oc2ccc(NS(=O)(=O)c3ccccc3)cc2C1=O	none (no result: ALR inh, NSD2 inh)
O=[N+]([O-])c1ccc(COc2cccnc2)cc1	none (no result: PglD DTNB)
CO[C@@H]1CN(C)C(=O)c2cc(NS(C)(=O)=O)ccc2OC[C@H](C)N(S(C)(=O)=O)C[C@@H]1C	none (no result: ALR inh, CASP6 VEID inh, PglD DTNB, Env fusion inh, NSD2 inh)
Cn1c(CSCCOc2ccccc2)n[nH]c1=S	CASP6 VEID inh 45
Cc1ccc(C(=O)NCc2ccccc2CN2CCCC2)cc1S(=O)(=O)N1CCOCC1	none (no result: ALR inh, Env fusion inh)
Cc1ccc(C)c(-c2nc3ccc(N)cc3[nH]2)c1	ALR inh 99.3 (no result: CASP6 VEID inh, F508del corr)
COc1ccc(-c2cn(CC(=O)N3CCC4(CC3)C(=O)NCN4c3ccccc3)nn2)cc1OC	none (no result: ALR inh, PglD DTNB, NSD2 inh)
COc1cccc(-c2noc(Cn3nc(C)c([N+](=O)[O-])c3C)n2)c1	ALR inh 92.4 (no result: CASP6 VEID inh, PglD DTNB, Env fusion inh, F508del corr)
CCOC(=O)C1=CN(Cc2cccc(I)c2)S(=O)(=O)N(C)C1C (stereo unspecified)	F508del corr 12 (no result: ALR inh, NSD2 inh)
O=C(O)c1cccc2c3c([nH]c12)CCCC3	ALR inh 87
Cc1cc(-c2nc3ccccc3[nH]2)ccc1N	ALR inh 98.2
Cc1nn(CCc2n[nH]c(=S)n2-c2cccc(Cl)c2)c(C)c1[N+](=O)[O-]	none (no result: CASP6 VEID inh, F508del corr)
Cc1ccc(S(=O)(=O)N(C)C[C@H]2Oc3ccc(NC(=O)C4CC4)cc3CC(=O)N([C@@H](C)CO)C[C@H]2C)cc1	none (no result: ALR inh, Env fusion inh, NSD2 inh)
OCCCNC(=S)Nc1ccc(Nc2ccccc2)cc1	ALR inh 99.1 (no result: CASP6 VEID inh)
CCOc1ccc(C(=O)/C=C/c2ccc(OC)c(OC)c2)cc1	ALR inh 97 (no result: PglD DTNB)
Cc1nn(C(C)c2n[nH]c(=S)n2-c2ccc(F)cc2)c(C)c1[N+](=O)[O-] (stereo unspecified)	none (no result: CASP6 VEID inh, F508del corr)
COc1ccc(NC(=O)CSc2nc3ccccc3c(=O)n2CCNC(C)=O)c(OC)c1	none (no result: F508del corr)
O=C(Nc1ccccc1N1CCCC1)C1CCN(C(=O)c2ccc(F)cc2)CC1	ALR inh 98 (no result: Env fusion inh)
COc1ccc(N2CCN(Cc3nc(N)nc(N4CCCc5ccccc54)n3)CC2)cc1	ALR inh 87 (no result: CASP6 VEID inh, NSD2 inh, F508del corr)
CNC(=O)C1CC(=O)N(c2ccc(OCC(=O)Nc3ccccc3)cc2)C1 (stereo unspecified)	F508del corr 10 (no result: ALR inh, Env fusion inh)
O=C(CN1C(=O)NC2(CCCCCCC2)C1=O)Nc1ccc(Br)cc1	F508del corr 9.1 (no result: PglD DTNB)
CCOc1cc(-c2cn(S(=O)(=O)c3cccc4nsnc34)nc2N)cc(OCC)c1OCC	Env fusion inh 65.9 (no result: CASP6 VEID inh, F508del corr)
COc1ccc([C@H]2CC(=O)C=C(c3cc(Cl)ccc3OC)C2)cc1	none (no result: NSD2 inh)
CN(C)c1ccc(C=c2c3ccccc3n3c2c2ccccc2[n+]3C)cc1	Env fusion inh 58 (no result: ALR inh, PglD DTNB, NSD2 inh)
Cc1ccc(-c2sc(-c3cccnc3)nc2CC(=O)O)cc1	ALR inh 99 (no result: PglD DTNB)
N#C[C@H]1[C@@H](c2ccccc2C2=CCCC2)[C@@H](CO)N1C(=O)NC1CCCC1	none (no result: ALR inh, PglD DTNB, Env fusion inh, NSD2 inh)
C[C@@H]1CN([C@H](C)CO)S(=O)(=O)c2ccc(-c3cccc(C#N)c3)cc2O[C@H]1CN(C)C	none (no result: ALR inh, NSD2 inh, F508del corr)
COc1ccc(S(=O)(=O)NCC2CCCO2)cc1Cl (stereo unspecified)	none
